Measured values as given in the supplement of paper PMC8728848.
Only a selection was taken, and the strongest signals are over-represented in it overall.

How the values were obtained:
Test in all cases: glycan array binding signal (z-score within array); higher = stronger binding
Details in all cases: glycan notation: IUPAC condensed, linker removed
[1] = molecular target: Fuc(a1-2)Gal(b1-3)GalNAc(b1-3)Gal(a1-4)Gal(b1-4)Glc
Summary of the method: (§1)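 From the Consortium for Functional Glycomics database, 3228 arrays were curated, keeping only those whose protein sequence was available. Binding is given as a within-array Z-score averaged across arrays sharing a protein sequence and across linkers. Negative Z-scores can be read as non-binding.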

[2] = molecular target: Fuc(a1-2)Gal(b1-3)GlcNAc(b1-2)Man(a1-3)[Fuc(a1-2)Gal(b1-3)GlcNAc(b1-2)Man(a1-6)]Man(b1-4)GlcNAc(b1-4)[Fuc(a1-6)]GlcNAc
Summary of the method: as §1

[3] = molecular target: Fuc(a1-2)Gal(b1-4)GlcNAc(b1-2)[Fuc(a1-2)Gal(b1-4)GlcNAc(b1-4)]Man(a1-3)[Fuc(a1-2)Gal(b1-4)GlcNAc(b1-2)Man(a1-6)]Man(b1-4)GlcNAc(b1-4)GlcNAc
Summary of the method: as §1

[4] = molecular target: Fuc(a1-2)Gal(b1-4)[Fuc(a1-3)]GlcNAc(b1-2)Man(a1-3)[Fuc(a1-2)Gal(b1-4)[Fuc(a1-3)]GlcNAc(b1-2)Man(a1-6)]Man(b1-4)GlcNAc(b1-4)[Fuc(a1-6)]GlcNAc
Summary of the method: as §1

[5] = molecular target: Fuc(a1-2)Gal(b1-4)[Fuc(a1-3)]GlcNAc(b1-3)Gal(b1-4)[Fuc(a1-3)]GlcNAc(b1-3)Gal(b1-4)[Fuc(a1-3)]GlcNAc
Summary of the method: as §1

[6] = molecular target: Fuc(a1-2)Gal(b1-4)[Fuc(a1-3)]GlcNAc(b1-3)[Neu5Ac(a2-6)Gal(b1-4)GlcNAc(b1-6)]Gal(b1-4)Glc
Summary of the method: as §1

[7] = molecular target: Fuc(a1-2)[Gal(a1-3)]Gal(b1-4)GlcNAc(b1-2)Man(a1-3)[Fuc(a1-2)[Gal(a1-3)]Gal(b1-4)GlcNAc(b1-2)Man(a1-6)]Man(b1-4)GlcNAc(b1-4)GlcNAc
Summary of the method: as §1

[8] = molecular target: Fuc(a1-2)[GalNAc(a1-3)]Gal(b1-3)GalNAc(b1-3)Gal(a1-4)Gal(b1-4)Glc
Summary of the method: as §1

[9] = molecular target: Fuc(a1-2)[GalNAc(a1-4)]Gal(b1-4)GlcNAc
Summary of the method: as §1

[10] = molecular target: Fuc(a1-3)[Gal(b1-4)]GlcNAc(b1-6)GalNAc
Summary of the method: as §1

Gal(a1-4)GlcNAc = molecular target: Gal(a1-4)GlcNAc
Summary of the method: as §1

[11] = molecular target: Gal(b1-3)GlcNAc(a1-6)Gal(b1-4)GlcNAc
Summary of the method: as §1

[12] = molecular target: Gal(b1-3)GlcNAc(b1-2)Man(a1-3)[Gal(b1-3)GlcNAc(b1-2)Man(a1-6)]Man(b1-4)GlcNAc(b1-4)GlcNAc
Summary of the method: as §1

[13] = molecular target: Gal(b1-3)GlcNAc(b1-3)Gal(b1-4)GlcNAc(b1-6)[Gal(b1-3)GlcNAc(b1-3)]Gal(b1-4)Glc
Summary of the method: as §1

[14] = molecular target: Gal(b1-3)GlcNAc(b1-3)Gal(b1-4)[Fuc(a1-3)]GlcNAc(b1-6)[Gal(b1-3)GlcNAc(b1-3)]Gal(b1-4)Glc
Summary of the method: as §1

[15] = molecular target: Gal(b1-4)GlcNAc(b1-2)Man(a1-3)[Gal(b1-4)GlcNAc(b1-2)Man(a1-6)][GlcNAc(b1-4)]Man(b1-4)GlcNAc(b1-4)[Fuc(a1-6)]GlcNAc
Summary of the method: as §1

[16] = molecular target: Gal(b1-4)GlcNAc(b1-2)Man(a1-3)[Man(a1-6)]Man(b1-4)GlcNAc(b1-4)GlcNAc
Summary of the method: as §1

[17] = molecular target: Gal(b1-4)GlcNAc(b1-2)Man(a1-6)[GlcNAc(b1-2)Man(a1-3)]Man(b1-4)GlcNAc(b1-4)GlcNAc
Summary of the method: as §1

[18] = molecular target: Gal(b1-4)GlcNAc(b1-2)[Gal(b1-4)GlcNAc(b1-4)]Man(a1-3)[Gal(b1-4)GlcNAc(b1-2)[Gal(b1-4)GlcNAc(b1-6)]Man(a1-6)]Man(b1-4)GlcNAc(b1-4)GlcNAc
Summary of the method: as §1

[19] = molecular target: Gal(b1-4)GlcNAc(b1-3)Gal(b1-4)GlcNAc(b1-2)[Gal(b1-4)GlcNAc(b1-3)Gal(b1-4)GlcNAc(b1-6)]Man(a1-6)[Gal(b1-4)GlcNAc(b1-3)Gal(b1-4)GlcNAc(b1-2)Man(a1-3)]Man(b1-4)GlcNAc(b1-4)[Fuc(a1-6)]GlcNAc
Summary of the method: as §1

[20] = molecular target: Gal(b1-4)GlcNAc(b1-3)Gal(b1-4)GlcNAc(b1-3)Gal(b1-4)GlcNAc(b1-2)[Gal(b1-4)GlcNAc(b1-3)Gal(b1-4)GlcNAc(b1-3)Gal(b1-4)GlcNAc(b1-6)]Man(a1-6)[Gal(b1-4)GlcNAc(b1-3)Gal(b1-4)GlcNAc(b1-3)Gal(b1-4)GlcNAc(b1-2)Man(a1-3)]Man(b1-4)GlcNAc(b1-4)[Fuc(a1-6)]GlcNAc
Summary of the method: as §1

[21] = molecular target: Gal(b1-4)GlcNAc(b1-3)Gal(b1-4)GlcNAc(b1-3)Gal(b1-4)GlcNAc(b1-3)Gal(b1-4)GlcNAc(b1-3)Gal(b1-4)GlcNAc(b1-2)Man(a1-3)[Gal(b1-4)GlcNAc(b1-3)Gal(b1-4)GlcNAc(b1-3)Gal(b1-4)GlcNAc(b1-3)Gal(b1-4)GlcNAc(b1-3)Gal(b1-4)GlcNAc(b1-2)Man(a1-6)]Man(b1-4)GlcNAc(b1-4)[Fuc(a1-6)]GlcNAc
Summary of the method: as §1

[22] = molecular target: Gal(b1-4)GlcNAc(b1-3)Gal(b1-4)GlcNAc(b1-3)Gal(b1-4)GlcNAc(b1-3)Gal(b1-4)GlcNAc(b1-3)Gal(b1-4)GlcNAc(b1-2)[Gal(b1-4)GlcNAc(b1-3)Gal(b1-4)GlcNAc(b1-3)Gal(b1-4)GlcNAc(b1-3)Gal(b1-4)GlcNAc(b1-3)Gal(b1-4)GlcNAc(b1-6)]Man(a1-6)[Gal(b1-4)GlcNAc(b1-3)Gal(b1-4)GlcNAc(b1-3)Gal(b1-4)GlcNAc(b1-3)Gal(b1-4)GlcNAc(b1-3)Gal(b1-4)GlcNAc(b1-2)Man(a1-3)]Man(b1-4)GlcNAc(b1-4)[Fuc(a1-6)]GlcNAc
Summary of the method: as §1

[23] = molecular target: Gal(b1-4)GlcNAc(b1-3)Gal(b1-4)GlcNAc(b1-3)GalNAc
Summary of the method: as §1

[24] = molecular target: Gal(b1-4)GlcNAc(b1-3)Gal(b1-4)GlcNAc(b1-6)[Gal(b1-3)]GalNAc
Summary of the method: as §1

[25] = molecular target: Gal(b1-4)GlcNAc(b1-3)Gal(b1-4)[Fuc(a1-3)]GlcNAc(b1-3)Gal(b1-4)[Fuc(a1-3)]GlcNAc
Summary of the method: as §1

[26] = molecular target: Gal(b1-4)GlcNAc(b1-3)GalNAc
Summary of the method: as §1

B1: Awp3 (Candida glabrata), B4UN32 (protein)
chain: MISFVTLLAILGLLSISWADQTVRSVAGDQRVTDPVIVGDNSILDYYGGSNYDFSNNFEIGRGTLYIGKESYFSSFQSAPTDVPNSFHLLIKNTNNLQNNGQFIIENIKRHANQCSNSSIQVFPINFQNDGEFEIISGGVEGRCCLPTSVIAPQNFLNNGKFYYKVLTDTGSIYSGSCMQNVDIGASTTTTVNNNLWEFTGSINAQINGAVSGAAQINLDGSNMFVNANTFSGQVVNLINGGSFLQTSDPLSNIVVINGLGTSDTGVTSIAVKGKGKSFTYNPSSGIVKLTTVEGKTYAYQIGCGYNTKKFITNNDSGASYESADNFFVLTYSEPYSPQTCQLENSSIFSSNFISTSTSSSSSSSSASSLPSSMSSSLPSSLSSSLSSSLSSSMSSSMSSLFIIPPPYTTTRSSGSSIIDTEIVSFYSTTDSPGHTITGTTTTTLYGPHTHSSVSTPSSSSESSTTSNSSIESSSLPHTSVSSTPESSITPSSNTISSSPTSDFSSVQSSSIMESSSVVASSSVINSSSIVDSSSSSASSLPSSMSSSLSSSMSSSLPSSMSSSLSSSLSSSLSSSMSSSMSSLFIIPPPYTTTRSSGSSIIDTEIVSFYSTTDSPGHTITGTTTTTLYGPHTHSSVSTPSSSSESSTTSNSSIESSSLPHTSVSSTPESSITPSSNTISSSPTSDFSSVQSSSIMESSSVVASSSVINSSSIVDSSSSSASSLPSSMPSSLPSSMSSSLSSSMSSSLSSSLSSSLSSSMSSSMSSLFIIPPPYTTTRSSGSSIIDTEIVSFYSTTDSPGHTITGTTTTTLYGPHTHSSVSTPSSSSESSTTSNSSIESSSLPHTSVSSTPESSITPSSNTISSSPTSDFSSVQSSSIMESSSVVASSSATQSSSVINSSSIVDSSSSSASSLPSSMPSSLPSSLSSSLSSSLSSSMSSSMSSLFIIPPPYTTTRSSGSSIIDTEIVSFYSTTDSPGHTITGTTTTTLYESSIYSSSSSTIQESELSNTSRTTMTSNSSVSISSTSSRSSFSNTKSSTIVISQSASLPDSKTDIILSTSSNIGYSSRSLLSDLGTSISDSDIHHSVLHSTESYSSNESGTNPFTSIASLSNFIPESSSHTSTALGSENSVISSDILTTMSHPVATNSGDKPTTPKRSEQVSTTMTSSGPTPDTSSFDTDGMSAYSRPEFTTNSLEVNKSSTSQLGNNKQTFSNLQLESTRPHSENEVDNNTRLLQSIQQSSTYGTNNVNPLSPTGSISIPLTEDGQGDNNNWNSPATNDLCTQISFNLTATTITVTDRITITDSIHDISSEVITSYIYQTIVDQKTVTQTVDGKSLANKMSSIPKPSSRSLIQPQPPVAIELQEGAASTSRVSLVSLFISIILVLL
[1]
  glycan array binding signal (z-score): 2.34
[2]
  glycan array binding signal (z-score): 1.49
[3]
  glycan array binding signal (z-score): 3.23
[4]
  glycan array binding signal (z-score): -0.693
[5]
  glycan array binding signal (z-score): 1.19
[6]
  glycan array binding signal (z-score): -1.1
[7]
  glycan array binding signal (z-score): 2.45
[8]
  glycan array binding signal (z-score): 2.28
[9]
  glycan array binding signal (z-score): -0.218
[10]
  glycan array binding signal (z-score): 0.39
Gal(a1-4)GlcNAc
  glycan array binding signal (z-score): 2.25
[11]
  glycan array binding signal (z-score): 0.259
[12]
  glycan array binding signal (z-score): 2.55
[13]
  glycan array binding signal (z-score): 1.3
[14]
  glycan array binding signal (z-score): 2.48
[15]
  glycan array binding signal (z-score): 1.4
[16]
  glycan array binding signal (z-score): -0.338
[17]
  glycan array binding signal (z-score): 0.07
[18]
  glycan array binding signal (z-score): -0.258
[19]
  glycan array binding signal (z-score): -1.19
[20]
  glycan array binding signal (z-score): 1.96
[21]
  glycan array binding signal (z-score): 0.113
[22]
  glycan array binding signal (z-score): -0.313
[23]
  glycan array binding signal (z-score): 1.03
[24]
  glycan array binding signal (z-score): -0.292
[25]
  glycan array binding signal (z-score): 0.452
[26]
  glycan array binding signal (z-score): -0.074
